Source: paper PMC5540273 (PLoS ONE, 2017)

System: CDK4
Settings: concentration: 1 μM,replicates: in singlicate; n = 1
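Further: KINOMEscan kinase panel screen.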

Row | Compound | %Inh
1 | O=C(Nc1cccc(C(F)(F)F)c1)c1cccc(Oc2ccc3nccn3n2)c1 | 0%
2 | O=c1[nH]cc(-c2ccc(O)cc2)c2sc(-c3ccncc3)cc12 [GSK1033723] | 31%
3 | Cc1nnc(-c2ccc3occ(-c4ccc(S(C)=O)cc4)c3n2)o1 (stereo not shown) | 0%
4 | Cl.Cl.NC[C@H](CC1CCCCC1)NC(=O)c1ccc(-c2ccnc3[nH]ccc23)s1 [GSK1581428] | 25%
5 | CCNCC(Cc1ccccc1)NC(=O)c1cc(Br)c(-c2ccnc3[nH]ccc23)s1.Cl.Cl (stereo not shown) [GSK1383280] | 0%
6 | COc1cc2nccc(Nc3ccc(Oc4ccccc4)cc3)c2cc1OC.Cl [GI261656] | 44%
7 | O=C(NCC1CC1)c1ccc(-c2cc(C(=O)NC3CC3)ccc2F)cc1 [GW810445] | 1%
8 | NC(=O)Nc1sc(-c2ccc(F)cc2)cc1C(N)=O [GW789449] | 0%
9 | C[C@@H](Oc1cc(-n2cnc3cc(-c4ccncc4)ccc32)sc1C(N)=O)c1ccccc1Cl [GSK479719] | 0%
10 | OCCn1cc(-c2cnc3nnn(Cc4ccc5ncccc5c4)c3n2)cn1 | 0%
11 | Cn1ccc2ncnc(Oc3ccc(NC(=O)Nc4cncc(C(F)(F)F)c4)c(Cl)c3)c21 | 0%
12 | COC(=O)c1cccc(NC(=O)NC2CCN(c3ccnc(NCc4ccc(F)cc4)n3)CC2)c1 [GSK1379860] | 0%
13 | Cc1n[nH]c2cc(Nc3ccnc(Nc4cccc(CN5CCOCC5)c4)n3)ccc12 [GW682569] | 31%
14 | FC(F)(F)c1cc(Br)cc(Nc2nccc(-c3cnn4ncccc34)n2)c1 [GW810578] | 8%
15 | Cn1ccc2ncnc(Oc3ccc(NC(=O)Nc4cccc(C(F)(F)F)c4)c(F)c3)c21 | 0%
16 | COc1cc2ncn(-c3cc(OCC4CCCCC4)c(C(N)=O)s3)c2cc1OC [GSK204559] | 8%
17 | CN1CCN(CCNc2nc3cc(Oc4ccc(NC(=O)Nc5cc(C(F)(F)F)ccc5F)cc4)ccc3[nH]2)CC1.Cl.Cl [GW768504] | 2%
18 | CS(=O)c1ccc(-c2coc3ccc(-c4n[nH]c(=O)o4)cc23)cc1 (stereo not shown) | 10%

Row | Compound | %Inh
19 | CN(c1cccc(CNc2nc(Nc3ccc4c(c3)CC(=O)N4)ncc2C(F)(F)F)c1)S(C)(=O)=O | 0%
20 | C[C@@H](Oc1cc(-n2cnc3ccc(-c4ccncc4)cc32)sc1C(N)=O)c1ccccc1Cl [GSK483724] | 27%
21 | c1ccc(Oc2ccc(Nc3ccnc4ccc(-c5ccccn5)cc34)cc2)cc1 [GW407034] | 0%
22 | COc1cc(Nc2nccc(N3CCC(NC(=O)c4cccc(C#N)c4)C3)n2)cc(OC)c1OC (stereo not shown) [GSK1379751] | 27%
23 | COC(=O)Nc1nc2cc(Oc3ccc(NC(=O)Nc4cc(C(F)(F)F)ccc4Cl)cc3)ccc2[nH]1.Cl [GW697465] | 50%
24 | C[C@@H](Oc1cc(-n2cnc3cc(-c4cnn(C)c4)ccc32)sc1C(N)=O)c1ccccc1Cl [GSK580432] | 18%
25 | O=C(Nc1ccc(Oc2ccc3nc(NC(=O)C4CC4)cn3n2)c(F)c1)c1cccn(-c2ccccc2)c1=O | 0%
26 | Cn1cc(-c2cccc3c(N)c(C(N)=O)nnc23)cn1 | 0%
27 | Cc1ccc2c(-c3ccnc(Nc4ccc(C(F)(F)F)cc4)n3)cnn2n1 [GW819776] | 16%
28 | Cl.Nc1n[nH]c2cc(-c3ccccn3)ccc12 [GSK2189892] | 0%
29 | C[C@@H]1CNc2c(sc3ccc4nc(-c5ccc(O)cc5)ccc4c23)C(=O)N1 | 4%
30 | CC(=O)Nc1nc2cnc(Nc3cc(NC(=O)c4cccc(CC(C)(C)C#N)c4)ccc3C)nc2s1 | 45%
31 | CC(C)S(=O)(=O)N1CCN(Cc2ccc3c(c2)nc(NC(=O)c2ccsc2)n3C[C@H](O)c2ccccc2)CC1 [GW635815] | 42%
32 | Cn1ccc2ncnc(Oc3ccc(NC(=O)Nc4ccnc(C(F)(F)F)c4)c(Cl)c3)c21 | 0%
33 | O=C1NCCc2[nH]c(-c3ccncc3)cc21 | 27%
34 | Cc1ccc(C(=O)Nc2ccc(Oc3ccc4nc(NC(=O)C5CC5)cn4c3)c(F)c2)c(=O)n1-c1ccccc1 | 0%
35 | Cc1ccc(Nc2ccnc(Nc3ccc4c(c3)CS(=O)(=O)C4)n2)cc1O.Cl [GW579362] | 43%
36 | CN(c1ccccc1CNc1nc(Nc2ccc3c(c2)CC(=O)N3)ncc1C(F)(F)F)S(C)(=O)=O | 0%

System: CDK5
Settings: concentration: 1 μM,replicates: in singlicate; n = 1

Row | Compound | %Inh
37 | O=C(Nc1cccc(C(F)(F)F)c1)c1cccc(Oc2ccc3nccn3n2)c1 | 0%
38 | O=c1[nH]cc(-c2ccc(O)cc2)c2sc(-c3ccncc3)cc12 [GSK1033723] | 0%
39 | Cc1nnc(-c2ccc3occ(-c4ccc(S(C)=O)cc4)c3n2)o1 (stereo not shown) | 0%
40 | Cl.Cl.NC[C@H](CC1CCCCC1)NC(=O)c1ccc(-c2ccnc3[nH]ccc23)s1 [GSK1581428] | 0%
41 | CCNCC(Cc1ccccc1)NC(=O)c1cc(Br)c(-c2ccnc3[nH]ccc23)s1.Cl.Cl (stereo not shown) [GSK1383280] | 0%
42 | COc1cc2nccc(Nc3ccc(Oc4ccccc4)cc3)c2cc1OC.Cl [GI261656] | 0%
43 | O=C(NCC1CC1)c1ccc(-c2cc(C(=O)NC3CC3)ccc2F)cc1 [GW810445] | 0%
44 | NC(=O)Nc1sc(-c2ccc(F)cc2)cc1C(N)=O [GW789449] | 0%
45 | C[C@@H](Oc1cc(-n2cnc3cc(-c4ccncc4)ccc32)sc1C(N)=O)c1ccccc1Cl [GSK479719] | 0%
46 | OCCn1cc(-c2cnc3nnn(Cc4ccc5ncccc5c4)c3n2)cn1 | 0%
47 | Cn1ccc2ncnc(Oc3ccc(NC(=O)Nc4cncc(C(F)(F)F)c4)c(Cl)c3)c21 | 0%
48 | COC(=O)c1cccc(NC(=O)NC2CCN(c3ccnc(NCc4ccc(F)cc4)n3)CC2)c1 [GSK1379860] | 2%
49 | Cc1n[nH]c2cc(Nc3ccnc(Nc4cccc(CN5CCOCC5)c4)n3)ccc12 [GW682569] | 0%
50 | FC(F)(F)c1cc(Br)cc(Nc2nccc(-c3cnn4ncccc34)n2)c1 [GW810578] | 37%
51 | Cn1ccc2ncnc(Oc3ccc(NC(=O)Nc4cccc(C(F)(F)F)c4)c(F)c3)c21 | 10%
52 | COc1cc2ncn(-c3cc(OCC4CCCCC4)c(C(N)=O)s3)c2cc1OC [GSK204559] | 0%
53 | CN1CCN(CCNc2nc3cc(Oc4ccc(NC(=O)Nc5cc(C(F)(F)F)ccc5F)cc4)ccc3[nH]2)CC1.Cl.Cl [GW768504] | 0%
54 | CS(=O)c1ccc(-c2coc3ccc(-c4n[nH]c(=O)o4)cc23)cc1 (stereo not shown) | 0%
55 | CN(c1cccc(CNc2nc(Nc3ccc4c(c3)CC(=O)N4)ncc2C(F)(F)F)c1)S(C)(=O)=O | 31%

Row | Compound | %Inh
56 | C[C@@H](Oc1cc(-n2cnc3ccc(-c4ccncc4)cc32)sc1C(N)=O)c1ccccc1Cl [GSK483724] | 1%
57 | c1ccc(Oc2ccc(Nc3ccnc4ccc(-c5ccccn5)cc34)cc2)cc1 [GW407034] | 93.1%
58 | COc1cc(Nc2nccc(N3CCC(NC(=O)c4cccc(C#N)c4)C3)n2)cc(OC)c1OC (stereo not shown) [GSK1379751] | 0%
59 | COC(=O)Nc1nc2cc(Oc3ccc(NC(=O)Nc4cc(C(F)(F)F)ccc4Cl)cc3)ccc2[nH]1.Cl [GW697465] | 0%
60 | COc1cccc(OC)c1C(=O)Nc1cccc(-c2nn3ccccc3c2-c2ccnc(Nc3cccc(F)c3)n2)c1 [GSK361065] | 21%
61 | C[C@@H](Oc1cc(-n2cnc3cc(-c4cnn(C)c4)ccc32)sc1C(N)=O)c1ccccc1Cl [GSK580432] | 0%
62 | O=C(Nc1ccc(Oc2ccc3nc(NC(=O)C4CC4)cn3n2)c(F)c1)c1cccn(-c2ccccc2)c1=O | 0%
63 | Cn1cc(-c2cccc3c(N)c(C(N)=O)nnc23)cn1 | 3%
64 | Cc1ccc2c(-c3ccnc(Nc4ccc(C(F)(F)F)cc4)n3)cnn2n1 [GW819776] | 0%
65 | Cl.Nc1n[nH]c2cc(-c3ccccn3)ccc12 [GSK2189892] | 0%
66 | C[C@@H]1CNc2c(sc3ccc4nc(-c5ccc(O)cc5)ccc4c23)C(=O)N1 | 25%
67 | CC(=O)Nc1nc2cnc(Nc3cc(NC(=O)c4cccc(CC(C)(C)C#N)c4)ccc3C)nc2s1 | 14%
68 | CC(C)S(=O)(=O)N1CCN(Cc2ccc3c(c2)nc(NC(=O)c2ccsc2)n3C[C@H](O)c2ccccc2)CC1 [GW635815] | 0%
69 | Cn1ccc2ncnc(Oc3ccc(NC(=O)Nc4ccnc(C(F)(F)F)c4)c(Cl)c3)c21 | 0%
70 | O=C1NCCc2[nH]c(-c3ccncc3)cc21 | 29%
71 | Cc1ccc(C(=O)Nc2ccc(Oc3ccc4nc(NC(=O)C5CC5)cn4c3)c(F)c2)c(=O)n1-c1ccccc1 | 0%
72 | Cc1ccc(Nc2ccnc(Nc3ccc4c(c3)CS(=O)(=O)C4)n2)cc1O.Cl [GW579362] | 95%
73 | CN(c1ccccc1CNc1nc(Nc2ccc3c(c2)CC(=O)N3)ncc1C(F)(F)F)S(C)(=O)=O | 83%
